# ChEMBL document CHEMBL1157539, “Thousands of chemical starting points for antimalarial lead identification” (Nature, 2010)
# Key:
# Format in all cases: functional
# Plasmodium falciparum [1] = test: GSK_TCMDC: Inhibition of Plasmodium falciparum 3D7 in whole red blood cells, using parasite LDH activity as an index of growth. Test compounds present at 2uM
# Plasmodium falciparum [2] = test: GSK_TCMDC: Inhibition of Plasmodium falciparum Dd2 in whole red blood cells, using parasite LDH activity as an index of growth. Test compounds present at 2uM
# HepG2 = test: GSK_TCMDC: Percent inhibition of human HepG2 cell line. Test compounds present at 10uM.
SMILES,Inhibition (Plasmodium falciparum [1]) [%],Inhibition (Plasmodium falciparum [2]) [%],Inhibition (HepG2) [%]
CC1CN(c2cccc3c2nc(-c2cncc(C#N)c2)n3CCNCc2ccccc2)CC(C)O1.O=C(O)C(F)(F)F (centres undefined),83,9,0
O=C(Nc1cccc(C(F)(F)F)c1)Nc1ccc2nonc2c1,98,76,0
COc1c(C2CCN(CCCCNC(=O)c3cc(-c4ccc(Cl)cc4)[nH]c3C)CC2)ccc2c1CCCC2,100,91,53
COc1cc2ccccc2cc1CCNCCCCNCCc1cc2ccccc2cc1OC.CS(=O)(=O)O,99,38,100
CCCc1ccc(S(=O)(=O)NC2CCN(c3ccnc(Nc4ccc(F)cc4)n3)C2)cc1 (centres undefined),95,56,40
Cc1cc(Nc2ccc(O)cc2)nc2cc(O)ccc12.Cl,100,9,0
Cc1cc(OCCCN2CCCCC2)ccc1NC(=O)COc1ccc(Cl)cc1C(=O)c1cc(Cl)cc(C#N)c1,93,16,28
Cc1[nH]cc(Br)c(=O)c1-c1ccc(Oc2ccccc2)cc1,97,96,0
COc1ccc2nccc(N3CCC(NCCNCc4cc5c(cn4)OCCO5)C3)c2n1.Cl (centres undefined),99,3,8
O=C(Nc1ccc(-c2cccc(-c3nc4cc(F)ccc4[nH]3)c2)cc1)c1ccncc1,96,18,58
CCCCN1CCCC[C@H]1[C@@H](O)c1ccnc2ccc(OCC)cc12,100,88,6
CCCOc1ccccc1-c1nc2[nH]c3c(c2c(=O)[nH]1)CCN(C)C3,87,70,8
O=C(Nc1ccc(OC2CCN(Cc3ccccc3)CC2)c(Cl)c1)c1ccco1.O=C(O)C(F)(F)F,96,96,8
N#Cc1ccc(-c2ccc(C(=O)NCCCCN3CCC(c4cn(CCO)c5ccccc45)CC3)cc2)cc1,93,43,23
CC(C)c1cn2c3c(cc(C(=O)N[C@@H](Cc4ccccc4)[C@H](O)CNC4CCOCC4)cc13)N(C)S(=O)(=O)CC2.O=CO,98,99,9
COc1cc(OC)nc(C(Sc2ccc(NC(=O)c3cccs3)cc2)c2ccccc2)n1 (centres undefined),97,96,7
O=C(NCCN1CCCCC1)c1cccc(Nc2nccc(Nc3ccc(Oc4ccccc4)cc3)n2)c1,99,86,50
CCCc1cc(Cc2cnc(N)nc2N)cc(OC)c1OC,87,4,2
Cl.Cn1c(/C=C/C(=O)NC2CCC(CCN3CCc4ccc(C#N)cc4CC3)CC2)cc2ccccc21 (centres undefined),100,29,15
COc1cc(/C=C/C(=O)NC2CCC(N3CCC(c4ccccc4C)CC3)CC2)cc(OC)c1 (centres undefined),89,11,51
CCc1c(C(=O)NC2CCC(N3CCC(c4ccccc4OC)CC3)CC2)[nH]c2ccc(Br)cc12 (centres undefined),100,98,85
CCN(CC)CCN(Cc1ccc(-c2ccc(C(F)(F)F)cc2)cc1)C(=O)Cn1c(CCc2cc(F)ccc2F)nc(=O)c2ccccc21.O=C(O)C(O)C(O)C(=O)O,98,52,42
O=C(NCc1cccc2ccccc12)C(c1cc2ccccc2o1)N1CCN(C(c2ccccc2)c2ccccc2)CC1 (centres undefined),99,90,0
CC1(CCc2ccccc2)N=C(N)N=C(N)C1c1ccc(Cl)c(Cl)c1.Cl (centres undefined),98,39,19
CS(=O)(=O)N(c1ccc(F)cc1)c1cc(C(=O)N[C@@H](Cc2ccccc2)[C@H](O)CNCc2cccc(C(F)(F)F)c2)cc(N2CCCC2=O)c1.O=CO,91,65,0
O=C(c1cc(C(=O)Nc2ccc(F)cc2)c(=O)n(-c2ccc(F)cc2)c1)c1cc(Cl)ccc1O,100,98,13
NC(=O)C1CCN(Cc2ccc(-c3ccc(-c4nc5cc(C(F)(F)F)ccc5[nH]4)cc3)cc2)CC1.O=C(O)C(F)(F)F,100,90,25
O=C(O)C(F)(F)F.O=c1[nH]ccc2nc(N[C@@H]3CCNC3)nc(Nc3cccc(S(=O)(=O)N4CCOCC4)c3)c12,90,98,0
